Results filed as inconclusive are left out. A call without a number means that no potency is given here. Activity calls are given as the source filed them. Unless noted, the call rests on the fitted dose curve; in most records, active means well fitted curve in the direction sought with a large enough effect in the repeat runs; inconclusive means weak or mixed curves; inactive means no such curve, though single readings can be large; an effect the other way counts as inactive or inconclusive.
How the values were obtained:
[1] = qHTS assay to identify small molecule agonists of the peroxisome proliferator-activated receptor delta (PPARd) signaling pathway - cell viability counter screen (AID 743211); further: nearly all actives have a fitted effect of over 55% in size; further: potency means the concentration at half of the fitted maximal effect
Method in brief: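 Following 5 h plating at 37 C and 5% CO2, PPARd UAS-bla HEK293H cells took up test compounds for 17 h. Viability was quantified by luminescence 30 min after CellTiter-Glo addition at room temperature.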

[2] = biological target: Peroxisome proliferator-activated receptor delta (Homo sapiens) (UniProt Q03181); assay: qHTS assay to identify small molecule agonists of the peroxisome proliferator-activated receptor delta (PPARd) signaling pathway (AID 743212; calls by dose curve)
Peroxisome proliferator-activated receptor delta (Homo sapiens), sequence (Q03181 whole entry, looked up): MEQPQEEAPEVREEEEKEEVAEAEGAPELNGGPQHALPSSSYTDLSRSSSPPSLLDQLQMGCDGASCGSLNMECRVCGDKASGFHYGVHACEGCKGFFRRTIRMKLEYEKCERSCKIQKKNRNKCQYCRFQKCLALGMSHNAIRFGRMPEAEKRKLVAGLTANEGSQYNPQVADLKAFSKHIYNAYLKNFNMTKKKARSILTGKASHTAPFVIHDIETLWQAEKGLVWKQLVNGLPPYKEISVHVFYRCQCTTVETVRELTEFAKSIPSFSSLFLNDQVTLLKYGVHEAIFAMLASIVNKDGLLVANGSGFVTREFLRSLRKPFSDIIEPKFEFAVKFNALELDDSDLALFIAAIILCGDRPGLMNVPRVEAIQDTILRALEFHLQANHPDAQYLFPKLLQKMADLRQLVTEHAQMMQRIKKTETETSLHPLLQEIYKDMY
Method in brief: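 Quantitative high-throughput agonist screen in a HEK293H beta-lactamase reporter line under UAS control. Compounds in DMSO, at 37 C. Fluorescence read after 2 h with FRET substrate at room temperature.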

[3] = qHTS assay to identify small molecule antagonists of the peroxisome proliferator-activated receptor delta (PPARd) signaling pathway - cell viability counter screen (AID 743213); further: nearly all actives have a fitted effect of over 50% in size; further: potency means the concentration at half of the fitted maximal effect
Method in brief: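 Luminescence from CellTiter-Glo, added after the bla read and incubated 30 min at room temperature, gives viability of HEK293H PPARd-bla cells exposed to compounds for 17 h at 37 C with 300 nM L165041.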

[4] = biological target: Peroxisome proliferator-activated receptor delta (Homo sapiens) (UniProt Q03181); assay: qHTS assay to identify small molecule antagonists of the peroxisome proliferator-activated receptor delta (PPARd) signaling pathway (AID 743215; active means well fitted inhibition curve with a large enough effect in the signal ratio in the repeat runs, not every such curve was filed as active; the % refers to the signal ratio;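 further: cells stimulated with agonist L165041 at 300 nM final during compound exposure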; further: potency means the concentration at half of the fitted maximal effect)
Method in brief: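 With L165041 present at 300 nM final, compounds were incubated 17 h at 37 C on PPARd UAS-bla HEK293H cells. A FRET-based beta-lactamase substrate was then applied for 2 h at room temperature and fluorescence intensity recorded.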

[5] = qHTS assay to identify small molecule agonists of the farnesoid-X-receptor (FXR) signaling pathway - cell viability counter screen (AID 743218); further: nearly all actives have a fitted effect of over 45% in size; further: potency means the concentration at half of the fitted maximal effect
Method in brief: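 After 16 h at 37 C with test compounds, FXR-bla HEK 293T cells were given LiveBLAzer B/G substrate for 2 h at RT and then CellTiter-Glo; luminescence was taken after 30 min.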

[6] = qHTS assay to identify small molecule antagonists of the farnesoid-X-receptor (FXR) signaling pathway - cell viability counter screen (AID 743221; active means well fitted cell-killing curve with a large enough effect in the repeat runs, not every such curve was filed as active; further: nearly all actives have a fitted effect of over 50% in size; further: potency means the concentration at half of the fitted maximal effect)
Method in brief: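 Compound effects on cell number were measured as CellTiter-Glo luminescence in HEK 293T cells expressing FXR-UAS-bla, after 16 h at 37 C with 50 uM CDCA (final).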

[7] = biological target: Vitamin D3 receptor (Homo sapiens) (UniProt P11473); assay: qHTS assay to identify small molecule agonists of the vitamin D receptor (VDR) signaling pathway (AID 743222; calls by dose curve)
Vitamin D3 receptor (Homo sapiens), sequence (P11473 whole entry, looked up): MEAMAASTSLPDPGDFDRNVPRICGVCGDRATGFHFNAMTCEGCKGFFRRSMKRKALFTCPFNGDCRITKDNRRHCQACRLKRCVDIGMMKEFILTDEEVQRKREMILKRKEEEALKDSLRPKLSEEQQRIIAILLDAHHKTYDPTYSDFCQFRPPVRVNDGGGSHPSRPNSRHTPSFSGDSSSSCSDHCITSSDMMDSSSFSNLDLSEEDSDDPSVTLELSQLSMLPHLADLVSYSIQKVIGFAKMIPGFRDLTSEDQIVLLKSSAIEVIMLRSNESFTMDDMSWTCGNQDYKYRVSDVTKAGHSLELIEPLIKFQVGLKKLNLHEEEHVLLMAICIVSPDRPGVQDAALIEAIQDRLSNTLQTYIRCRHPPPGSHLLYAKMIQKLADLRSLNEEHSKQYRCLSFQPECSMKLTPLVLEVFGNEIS
Method in brief: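 VDR-bla cells were seeded, left 4 h, treated with compounds in DMSO for 16 h, incubated 2 h at RT with B/G FRET substrate, and read for fluorescence.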

[8] = biological target: Vitamin D3 receptor (Homo sapiens) (UniProt P11473); assay: qHTS assay to identify small molecule antagonists of the vitamin D receptor (VDR) signaling pathway (AID 743223; active means well fitted inhibition curve with a large enough effect in the signal ratio in the repeat runs, not every such curve was filed as active; the % refers to the signal ratio)
Method in brief: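 Beta-lactamase activity in VDR-bla cells is measured by FRET substrate fluorescence (2 h, room temperature) after cells spend 16 h at 37C with test compound and 3 nM final 1alpha,25-dihydroxyvitamin D3.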

[9] = qHTS assay to identify small molecule agonists of the vitamin D receptor (VDR) signaling pathway - cell viability counter screen (AID 743224); further: nearly all actives have a fitted effect of over 50% in size; further: potency means the concentration at half of the fitted maximal effect
Method in brief: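 Here cell health was gauged by luminescent ATP detection (CellTiter-Glo, 30 min RT) in VDR-bla cells that had been incubated with test compounds for 16 h at 37C and 5% CO2.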

[10] = qHTS assay to identify small molecule antagonists of the vitamin D receptor (VDR) signaling pathway - cell viability counter screen (AID 743225); further: nearly all actives have a fitted effect of over 50% in size; further: potency means the concentration at half of the fitted maximal effect
Method in brief: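 In this counter screen, VDR-bla HEK 293T cells receive test compound plus 3 nM final calcitriol for 16 h at 37C. Room-temperature steps of 2 h with the beta-lactamase substrate, then 30 min with CellTiter-Glo, precede the luminescence read.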

[11] = qHTS assay to identify small molecule agonists of the NFkB signaling pathway - cell viability counter screen (AID 1159515; calls by dose curve; further: nearly all actives have a fitted effect of over 55% in size; further: potency means the concentration at half of the fitted maximal effect)
Method in brief: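 5 hr compound treatment of NFkB-bla ME-180 cells (2,000/well, seeded overnight beforehand), followed by reporter substrate for 1.5 hr. CellTiter-Glo added afterward; luminescence after 30 min RT.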

[12] = qHTS assay to identify small molecule agonists of the endoplasmic reticulum stress response signaling pathway (AID 1159516; active means well fitted activation curve with a large enough effect in the signal ratio in the repeat runs, not every such curve was filed as active; the % refers to the signal ratio)
Method in brief: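 Reporter HeLa cells (ESRE-beta-lactamase) underwent 5 hr compound incubation at 37 C and 5% CO2 in quantitative HTS format. Detection followed 2 hr of FRET substrate loading at room temperature.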

[13] = qHTS assay to identify small molecule antagonists of the retinoid-related orphan receptor gamma (ROR-gamma) signaling pathway - cell viability counter screen (AID 1159520); further: nearly all actives have a fitted effect of over 50% in size; further: potency means the concentration at half of the fitted maximal effect
Method in brief: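 Tet-on ROR gamma CHO cells were given compounds for 2 hr, then doxycycline hyclate at 1 uM final, and incubated 16 hr at 37 C. Viability was measured as ATP content by CellTiter-Glo luminescence.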

[14] = biological target: Nuclear receptor ROR-gamma (Homo sapiens) (UniProt P51449); assay: qHTS assay to identify small molecule antagonists of the retinoid-related orphan receptor gamma (ROR-gamma) signaling pathway (AID 1159521; further: nearly all actives have a fitted effect of over 50% in size; further: potency means the concentration at half of the fitted maximal effect)
Method in brief: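 Screening format: cell-based luciferase reporter in CHO cells with doxycycline-inducible RORγ. Compound pre-exposure lasts 2 h, doxycycline is 1 uM final, induction runs 16 h at 37 C, and ONE-Glo luminescence is read.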

[15] = qHTS assay to identify small molecule agonists of the AP-1 signaling pathway - cell viability counter screen (AID 1159525; calls by dose curve; further: nearly all actives have a fitted effect of over 55% in size; further: potency means the concentration at half of the fitted maximal effect)
Method in brief: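 AP-1-bla ME-180 cells in Opti-MEM with 0.5% dialyzed FBS, compound exposure 5 h at 37 C in 15-point titration. Viability read in the same wells as ATP content by CellTiter-Glo luminescence, normalised to tetra-n-octylammonium bromide and DMSO controls.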

[16] = qHTS assay to identify small molecule agonists of the endoplasmic reticulum stress response signaling pathway - cell viability counter screen (AID 1159517; calls by dose curve; further: nearly all actives have a fitted effect of over 50% in size; further: potency means the concentration at half of the fitted maximal effect)
Method in brief: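 Counter-screen wells were identical to the reporter wells. Cells were plated at 1,500 per well and dosed for 5 hr, then read for luminescence 30 min after CellTiter-Glo addition.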

[17] = biological target: Bile acid receptor (Homo sapiens) (UniProt Q96RI1); assay: qHTS assay to identify small molecule antagonists of the farnesoid-X-receptor (FXR) signaling pathway (AID 743217; active means well fitted inhibition curve with a large enough effect in the signal ratio in the repeat runs, not every such curve was filed as active; the % refers to the signal ratio)
Bile acid receptor (Homo sapiens), sequence (Q96RI1 whole entry, looked up): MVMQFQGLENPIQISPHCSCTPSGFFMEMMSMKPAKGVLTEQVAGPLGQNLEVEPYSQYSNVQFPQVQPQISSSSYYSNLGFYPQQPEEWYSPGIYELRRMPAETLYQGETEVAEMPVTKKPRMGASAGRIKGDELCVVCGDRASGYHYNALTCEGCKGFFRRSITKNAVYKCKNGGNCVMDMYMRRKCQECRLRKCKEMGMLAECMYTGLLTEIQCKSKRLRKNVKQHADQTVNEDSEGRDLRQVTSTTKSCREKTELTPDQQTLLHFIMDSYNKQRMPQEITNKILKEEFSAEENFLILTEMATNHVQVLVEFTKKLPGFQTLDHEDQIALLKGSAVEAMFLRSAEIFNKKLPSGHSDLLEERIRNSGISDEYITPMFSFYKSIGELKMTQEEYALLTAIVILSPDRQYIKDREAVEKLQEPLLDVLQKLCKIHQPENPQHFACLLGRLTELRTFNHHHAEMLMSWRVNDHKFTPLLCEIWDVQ
Method in brief: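 In this cell-based antagonist screen, inhibition of CDCA-driven (50 uM final) UAS-beta-lactamase expression in HEK 293T cells was measured by FRET fluorescence following 16 h compound exposure at 37 °C.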

[18] = qHTS assay to identify small molecule agonists of the AP-1 signaling pathway (AID 1159526; calls by dose curve)
[19] = biological target: Retinoic acid receptor RXR-alpha (Homo sapiens) (UniProt P19793); assay: qHTS assay to identify small molecule agonists of the RXR signaling pathway (AID 1159527; calls by dose curve; further: nearly all actives have a fitted effect of over 35% in size)
Retinoic acid receptor RXR-alpha (Homo sapiens), sequence (P19793 whole entry, looked up): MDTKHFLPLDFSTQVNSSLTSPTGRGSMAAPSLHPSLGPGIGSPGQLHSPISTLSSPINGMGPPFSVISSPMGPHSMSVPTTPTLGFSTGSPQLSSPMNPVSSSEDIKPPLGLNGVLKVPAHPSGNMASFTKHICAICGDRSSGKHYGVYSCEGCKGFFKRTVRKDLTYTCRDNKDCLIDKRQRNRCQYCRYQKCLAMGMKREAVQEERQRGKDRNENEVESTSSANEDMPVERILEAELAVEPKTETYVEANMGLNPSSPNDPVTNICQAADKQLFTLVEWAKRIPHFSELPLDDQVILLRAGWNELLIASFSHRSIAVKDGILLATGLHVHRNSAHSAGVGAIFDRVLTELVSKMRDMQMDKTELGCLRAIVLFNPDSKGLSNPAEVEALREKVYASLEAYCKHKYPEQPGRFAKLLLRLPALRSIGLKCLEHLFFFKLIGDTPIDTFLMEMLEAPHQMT
Method in brief: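 Fluorescence ratio readout (460 vs 530 nm) from GeneBLAzer RXR-alpha HEK 293T cells after 16 hr compound treatment; cells seeded 5 hr beforehand in low-serum, charcoal-stripped medium.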

[20] = biological target: Bile acid receptor (Homo sapiens) (UniProt Q96RI1); assay: qHTS assay to identify small molecule agonists of the farnesoid-X-receptor (FXR) signaling pathway (AID 743220; active means well fitted activation curve with a large enough effect in the signal ratio in the repeat runs, not every such curve was filed as active; the % refers to the signal ratio)
Method in brief: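 Beta-lactamase reporter under UAS control in GeneBLAzer FXR HEK 293T cells (5000/well) measured with LiveBLAzer FRET substrate after 2 h at room temperature. Compound exposure lasted 16 h at 37C.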

| SMILES | Potency [1] | Potency [2] | Potency [3] | Potency [4] | Potency [5] | Potency [6] | Potency [7] | Potency [8] | Potency [9] | Potency [10] | Potency [11] | Potency [12] | Potency [13] | Potency [14] | Potency [15] | Potency [16] | Potency [17] | Potency [18] | Potency [19] | Potency [20] |
| --- | --- | --- | --- | --- | --- | --- | --- | --- | --- | --- | --- | --- | --- | --- | --- | --- | --- | --- | --- | --- |
| CC1CCCC1 | inactive | inactive | inactive | inactive | inactive | inactive | inactive | inactive | inactive | inactive | inactive | inactive | inactive | inactive | inactive |  |  |  |  |  |
| CCCCCCCc1ccc(O)cc1 | 21.9 µM (active) | inactive | inactive |  |  |  | inactive |  |  | inactive | inactive | inactive |  | inactive | 54.9 µM (active) |  |  |  |  |  |
| CC[C@H](C)[C@H]1O[C@]2(C=C[C@@H]1C)C[C@@H]1C[C@@H](C/C=C(\C)[C@@H](O[C@H]3C[C@H](OC)[C@@H](O[C@H]4C[C@H](OC)[C@@H](NC)[C@H](C)O4)[C@H](C)O3)[C@@H](C)/C=C/C=C3\CO[C@@H]4[C@H](O)C(C)=C[C@@H](C(=O)O1)[C@]34O)O2 | 3.09 µM (active) |  | 3.89 µM (active) |  | 5.49 µM (active) | 8.71 µM (active) |  |  | 3.09 µM (active) | 4.36 µM (active) | 34.7 µM (active) |  | 13.7 µM (active) | 3.86 µM (active) | 13.8 µM (active) | 19.5 µM (active) |  |  |  |  |
| C=CCBr | inactive |  | inactive |  | inactive | inactive | inactive |  |  | inactive | inactive | inactive | inactive |  |  |  | inactive | inactive | inactive |  |
| Cc1nn(-c2cc(NS(C)(=O)=O)c(Cl)cc2Cl)c(=O)n1C(F)F |  |  | inactive |  | inactive | inactive | inactive | inactive | inactive |  | inactive |  | inactive | inactive | inactive | inactive |  | inactive | inactive |  |
| O=C(NC(=O)c1ccccc1Cl)Nc1ccc(OC(F)(F)F)cc1 | inactive | inactive | inactive | inactive | inactive | inactive | inactive | inactive | inactive |  | inactive |  | inactive | inactive | inactive | inactive |  | inactive | inactive |  |
| S=C=NCCc1ccccc1 |  | inactive | inactive | inactive |  |  |  | inactive |  |  | inactive | inactive |  |  | inactive |  |  |  |  |  |
| CCCCC/C=C\C/C=C\C/C=C\C/C=C\CCCC(=O)NCC(=O)O |  |  |  |  | 29.8 µM (active) |  | inactive |  | inactive |  | inactive | inactive | inactive |  |  |  |  |  | inactive |  |
| C#CC1(O)CCCCC1 | inactive |  | inactive |  | inactive | inactive |  |  | inactive | inactive | inactive |  | inactive | inactive | inactive | inactive |  | inactive | inactive |  |
| c1ccc(N=NNc2ccccc2)cc1 |  | inactive |  | inactive | inactive |  |  |  |  |  | inactive |  | inactive | inactive | inactive | inactive |  |  | inactive |  |
| O=C1C[C@@H]2OCC=C3CN4CC[C@]56c7ccccc7N1[C@H]5[C@H]2[C@H]3C[C@H]46 | inactive |  | inactive |  |  | inactive |  |  | inactive | inactive | inactive |  | inactive | inactive | inactive | inactive |  | inactive |  |  |
| O=C(O)[C@H](O)[C@@H](O)C(=O)O | inactive | inactive | inactive |  | inactive | inactive |  |  | inactive |  | inactive | inactive | inactive |  |  |  | inactive | inactive |  |  |
| Cc1cc(C2CC2)nc(Nc2ccccc2)n1 |  |  |  |  | inactive | inactive | inactive |  |  |  | inactive | inactive |  | inactive |  |  |  |  |  | inactive |
| Cc1ccccc1OP(=O)(Oc1ccccc1C)Oc1ccccc1C |  |  |  |  | inactive | inactive |  | inactive |  | inactive | inactive | inactive |  | 54.7 µM (active) | inactive |  |  |  |  |  |
| Nc1nc(N)c(N)c(N)n1 |  |  | inactive |  | inactive | inactive |  | inactive | inactive | inactive | inactive |  | inactive | inactive | inactive | inactive |  | inactive |  |  |
| COP(=S)(OC)Oc1ccc([N+](=O)[O-])c(C)c1 | inactive | inactive | inactive | inactive | inactive | inactive |  | inactive | inactive | inactive | inactive |  | inactive | inactive | inactive | inactive | inactive | inactive | inactive | inactive |
| CN1CCc2cc3c(cc2C1O)OCO3 (stereo not drawn) | inactive |  |  |  | inactive |  |  |  |  | inactive | inactive |  | inactive | inactive | inactive | inactive |  | inactive |  |  |
| O.O.O.O=C([O-])[C@H]([O-])[C@@H]([O-])C(=O)[O-].O=C([O-])[C@H]([O-])[C@@H]([O-])C(=O)[O-].[K+].[K+].[Sb+3].[Sb+3] |  |  | inactive | 12.4 µM (active) | inactive |  |  |  | inactive | inactive | inactive | inactive |  | 1.94 µM (active) |  |  |  |  |  | inactive |
| N#CC(C#N)=NNc1cccc(Cl)c1 | 8.71 µM (active) |  | 8.71 µM (active) |  | 5.49 µM (active) |  |  |  | 6.92 µM (active) | 8.71 µM (active) | inactive |  | 2.73 µM (active) | 0.486 µM (active) | inactive | inactive |  |  |  |  |
| CCOP(=O)(OCC)Oc1cc(C)nc(C(C)C)n1 | inactive | inactive | inactive | inactive | inactive | inactive |  |  | inactive |  | inactive |  | inactive | inactive | inactive | inactive | inactive | inactive | inactive | inactive |

Reference: PubChem BioAssay (Tox21)
